G9a block = blocks human histone lysine methyltransferase G9a | Potency, µM (highest dose often 102 µM), without a hit: at the highest dose activity, negative = inhibition, usual class: inhibitors | AID 504332 | G9a H3K9 monomethylation, AlphaScreen, 2 h | Q96KQ7 | hit rate 8.8% among 350,000; further: on the % scale 0 is the no-effect control and ±100 the full control effect; nearly all actives have a fitted effect of over 75% in size
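Quantitative HTS format: methyltransferase activity on a biotin-tagged H3K9 peptide is measured by AlphaScreen, using a rabbit anti-monomethyl-H3K9 antibody with streptavidin donor and anti-IgG acceptor beads. Final levels are 20 nM enzyme, 500 nM peptide, 20 uM SAM; 2 h RT.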
HP1b chromo inh = blocks HP1-beta chromodomain binding to methylated histone tails. P83916. AlphaScreen HP1-beta / biotin-H3K9me3 peptide binding. Potency, µM (highest dose often 114 µM), inactives show top-dose activity change, negative = inhibition, actives largely listed as inhibitors. hit rate 0.56% among 390,000. AID 540317; further: nearly all actives have a fitted effect of over 70% in size
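Compound inhibition of the preformed complex between 50 nM HP1-beta and 50 nM biotinylated H3K9me3 peptide was read by AlphaScreen. Buffer was PBS pH 7.4 with 0.01% Tween-20. Incubations ran 30 min at room temperature, with 10 ug/mL donor/acceptor beads.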
L3MBTL1 inh = blocks human L3MBTL1; Potency, µM (top dose mostly 57.1 µM), without a hit: at the highest dose activity, negative = inhibition, hits mostly inhibitors; hit rate 0.66% among 230,000; Q9Y468; AlphaScreen L3MBTL1–H3K9me1 peptide binding; further: on the % scale 0 is the no-effect control and ±100 the full control effect; nearly all actives have a fitted effect of over 60% in size
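Displacement of a biotinylated histone H3(1-15) peptide monomethylated at Lys9 (75 nM) from L3MBTL1 (50 nM) was measured by AlphaScreen after a 30 min room-temperature compound incubation; cefsulodin titration served as intraplate control.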
JMJD2A Tudor inh = JMJD2A Tudor domain (human) inhibition | Potency, µM (highest dose often 114 µM), for the others: at the top dose activity change, negative = inhibition, hits mostly inhibitors | hit rate 4.4% among 390,000 | AlphaScreen JMJD2A-Tudor / H3K4me3 peptide binding | O75164; further: on the % scale 0 is the no-effect control and ±100 the full control effect; nearly all actives have a fitted effect of over 50% in size
Sfp inh = inhibitors of Bacillus subtilis Sfp phosphopantetheinyl transferase; Q9F4F7; Potency, µM, without a hit: largest response in the series, negative = inhibition, usual class: inhibitors; hit rate 3.5% among 310,000; Biochemical Sfp PPTase activity, qHTS;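 further: the enzyme is Sfp with the accession as filed and its product quenches rhodamine fluorescence; 0% = enzyme reaction without inhibitor and -100% = no enzyme wells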
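After 15 min at room temperature with compound, 15 nM Sfp received 5 uM rhodamine-CoA plus 12.5 uM BHQ-2-ybbR (50 mM Hepes pH 7.6, 10 mM MgCl2). Rate came from the fluorescence difference over 30 min, ex 525/em 598 nm.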
BAZ2B block = inhibitors of human BAZ2B bromodomain; hit rate 4.4% among 360,000; Potency, µM (titrated, usually from 114 µM), without a hit: at the highest dose activity change, negative = inhibition, hits mostly inhibitors; AlphaScreen BAZ2B-H3K14Ac peptide displacement; further: on the % scale 0 is the no-effect control and ±100 the full control effect; nearly all actives have a fitted effect of over 60% in size
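BAZ2B 50 nM plus b-H3(5-23)K14Ac 50 nM, PBS pH 7.4/0.01% Tween-20, 30 min RT; compound added (max 110 uM), 30 min RT; streptavidin donor/Ni-chelate acceptor beads 10 ug/mL final, 20 min dark; AlphaScreen read.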
An asterisk follows results filed as active; ? = inconclusive; nt = no result given; [ ] = another dose, or the depositor's remark. This is a sample that favours compounds with a hit; in the whole collection about 12% have one here. The call rests on the fitted dose curve; in most records, active means well fitted curve in the direction sought with a large enough effect; inconclusive means small, poorly fitted or top-dose-only effect, or another doubt; inactive means no such curve, though single readings can be large; an effect the other way counts as inactive or inconclusive. Potency means the concentration at half of the fitted maximal effect.

SMILES | G9a block | HP1b chromo inh | L3MBTL1 inh | JMJD2A Tudor inh | Sfp inh | BAZ2B block
CC1CCN(Cc2ccc(-c3nn[nH]n3)cc2)CC1 | ? | 26% | 8% | -4% | 6% | 9%
COc1n[nH]c(C(=O)NCc2ccccc2)c1[N+](=O)[O-] | 56µM* | 60% | -1% | -12% | -5% | -21%
COc1ccc2c(c1)sc1ncc(C(=O)NCc3cccc(C)c3)c(=O)n12 | -6%[59 µM] | 23% | nt | -3% | nt | 8%
Cc1nn(-c2ccc(C(=O)O)cc2)c(N)c1-c1ccccc1 | -32% | 45% | -6% | -3%[11.4 µM] | 13% | -11%
CCN1CCN(C(=S)Nc2ccc3nc(N4CCN(CC)CC4)cc(C)c3c2)CC1 | 20µM* | 13% | -8% | -25% | 6% | -4%
O=C(O)c1cn(-c2ccc(N3CCCC3)c(F)c2)c2c(F)c(F)c(F)cc2c1=O | 45µM* | 5% | nt | ? | 1% | -38%
O=C(NC1(O)C(=O)c2ccccc2C1=O)c1ccc(C(F)(F)F)cc1 | nt | 23% | nt | 5% | -7% | -17%
O=C(NC(=S)NCCN1CCOCC1)c1ccc(F)cc1 | 3% | 40% | 0% | 1% | 6% | -4%
CC(=O)c1c(C)n(-c2cccc(Cl)c2)c2ccc(OC(=O)c3ccccc3)cc12 | 4%[59 µM] | 15% | nt | -27% | nt | -29%
Clc1ccc(CN2CCCCCCC2)cc1Cl | ? | -38% | 14% | 28µM* | -25% | -12%
c1ccc(CSc2ccc(-c3cccs3)nn2)nc1 | 16µM* | 27% | 17% | 2% | -5% | -7%
O=C(Nc1ccc2c(c1)CCC2)c1ccc(F)cc1 | -6% | 34% | 19% | -5% | 11% | 3%
COCCC(=O)Nc1ccc2c(c1)CN(C(=O)CCSC)CC2 | -4% | 55% | 4% | 3% | 11% | 1%
NS(=O)(=O)c1ccc(CCNCc2cc(Br)ccc2OCc2ccccc2F)cc1 | -45% | -10% | nt | ? | 50µM* | -12%
c1ccc(-c2nc(N3CCCCCC3)c3ccccc3n2)nc1 | -31% | 36% | ? | ? | -29% | 50µM*
Cc1nc(NC(=O)CN2CCCCC2)sc1C(=O)N(C)C | 79µM* | 8% | -1% | -32% | -7% | -27%
COc1ccc(NC(=O)c2cc3n(n2)C(C(F)(F)F)CC(c2ccc4c(c2)OCO4)N3)cc1OC (stereo unspecified) | 28µM* | -9% | 2% | ? | 8% | ?
COc1ccc(C(=O)C[n+]2ccccc2C)cc1 | -6%[59 µM] | ? | -9% | 25µM* | -14% | -3%
COc1ccc(N=N/C(=C\O)C(=O)c2cccs2)cc1 | 20µM* | ? | ? | 16µM* | -10% | 11µM*
CCOC(=O)C1CCN(S(=O)(=O)CCNC(=O)c2ccc(F)cc2)CC1 | 4% | 26% | 3% | -8% | nt | -4%
CSc1cccc(NC(=O)N2CCN(c3cc(-c4noc(C)n4)ccc3C)CC2)c1 | 3%[59 µM] | 6%[57 µM] | nt | -16% | nt | 3%
CN1CCN(CC(=O)N2c3ccc(S(=O)(=O)NCCNC(=O)OC(C)(C)C)cc3C(=O)Nc3cccnc32)CC1 | nt | ? | nt | 14µM* | nt | nt
C=CCOC(=O)c1cc(-c2ccc(/C=C3\C(=O)NC(=O)C(C#N)=C3C)o2)ccc1Cl | 8.9µM* | -97% | nt | 50µM* | 50µM* | 35µM*
Oc1ccc(/C=N/NC(=S)N2CCOCC2)cc1 | 50µM* | -3% | -1% | -35% | -1% | -3%
CCOc1ccc(S(=O)(=O)NCCCl)cc1 | nt | 25% | 11% | -10% | -1% | -7%
Cc1cccc(N2CCN(C(=O)CN3C(=O)COc4ccc(S(=O)(=O)N5CCC(C)CC5)cc43)CC2)c1C | 10%[59 µM] | 14% | nt | -29% | nt | -17%
CCOC(=O)C1CCCN(C(=O)c2cccc(S(=O)(=O)N(Cc3ccccc3)c3ccccc3OC)c2)C1 (stereo unspecified) | 12%[12.7 µM] | 6% | 2% | -28% | nt | -3%

High-throughput results (PubChem BioAssay)
